These results are taken from ChEMBL document CHEMBL3433997, “St. Jude Leishmania screening dataset” (2016).

Structures are written as SMILES.

The target of this assay is Glucose transporter (Leishmania mexicana) (UniProt O61059). Description: ST_JUDE_LEISH: Cytotoxicity at 2uM final concentration against transgenic Leishmania Mexicana promastigotes LmGT2 that are glucose transport deficient and complemented with the L. Mexicana glucose transporter 2. Activity is measured by DNA content using SYBR green in vitro. In kind it is functional.
Regarding `N#Cc1cccc(NC(=O)c2cccc(S(=O)(=O)NC3CCN(CC4CCCCC4)C3)c2)c1` (stereo not given), the inhibition came out at 3.37%.
As for `CCCCCCNC(=O)C1Cc2c([nH]c3ccc(C)cc23)C2(CCN(CCc3ccccc3)CC2)N1` (stereo not given), the figure is 3.44%; as for `Clc1cccc(Nc2ccc3c(N4CCCCC4)ncnc3n2)c1`, 4.28%.
Regarding `COc1ccc2nccc([C@@H](O)CN3CCC(NC(=O)C(c4ccsc4)N4CCN(c5ccccc5OC)CC4)CC3)c2c1` (stereo not given in full), the inhibition is 0.49%.
Take `O=c1cc(NC[C@H]2CCC[C@@H]2NC2CCCc3c2[nH]c2ccccc32)[nH]c2ccccc12` (stereo not given in full): the inhibition was 5.67%.
To `CCc1ccc2nc(-c3ccc(F)cc3)nc(SCC(=O)Nc3sc(C)c(C)c3C#N)c2c1` belongs 5.07%; to `C[C@H](Nc1c(Nc2ccc3[nH]ccc3c2)c(=O)c1=O)C1CCCCC1`, -0.44%.
On to `Nc1nc(O)c2cc(CN(C=O)c3ccc(C(=O)N[C@@H](CCC(=O)O)C(=O)O)cc3)ccc2n1`, for which the inhibition amounted to 2.98%.
As for `CN1CCC[C@H]1COc1ccc(CN2CC[C@H](NC(=O)c3ccc(Cl)c(Cl)c3)C2)c2ccccc12`, the figure is 6.54%; as for `O=C(NC1CCN(Cc2ccccc2)CC1)c1ccc(-c2nc3cc(Cl)c(Cl)cc3[nH]2)s1`, 1.39%.
For the compound `O=C(c1cc(C(=O)Nc2ccccc2)c(=O)n(-c2ccccc2)c1)c1cc(Cl)ccc1O`, the inhibition is 2.58%.
As for `Cc1sc(CNCCCNc2cc(=O)c3ccccc3[nH]2)cc1Br`, the figure is 0.93%; as for `O=c1cc(NCCCNCc2ccc(Cl)c(Cl)c2)[nH]c2cc(F)cc(F)c12`, 3.08%.
As for `CCCCCCN1CCC(NCc2ccc(C(F)(F)F)cc2)CC1`, the figure is 5.77%; as for `COc1ccc(Nc2ncc3c(-c4cccc(NC(=O)c5ccc(N)cc5)c4)c[nH]c3n2)cc1OC`, 7.97%.
To `CCOC(=O)c1c(C)n(-c2ccccc2)c2ccc(OC(=O)c3ccc(S(=O)(=O)N(CC)CC)cc3)cc12` belongs 5.12%.
For the compound `CC(C)Nc1ccc(Nc2ccnc3cc4ccccc4cc23)cc1`, the inhibition amounted to 0.5%.
As for `COc1cc2nc(NCCc3ccccc3)nc(N(C)Cc3ccccc3)c2cc1OC`, the figure is 2.95%.
To `Cc1nc(C)n(CC(=O)Nc2cccc(-c3cccc(-c4nc5cc(C(F)(F)F)ccc5[nH]4)c3)c2)n1` belongs 7.09%; to `O=C(Nc1cccc(CN2CCCN(Cc3cccc(Cl)c3)CC2)c1)c1ccc(Br)cc1`, 9.96%; to `Clc1ccc2c(NCCNc3ccnc4cc(Cl)ccc34)ccnc2c1`, -0.13%.
Turning to `CCOc1c(Br)cc(Cl)cc1CNCCCNc1nc2ccccc2[nH]1`, the inhibition was 3%.
As for `CCC[C@@H]([C@@H](CC1CCCCC1)C(=O)N[C@H](C(=O)Nc1nccs1)C(C)(C)SCCNC(=O)OCC)N(O)C=O`, the figure is 4.28%.
As for `CN(C)CCOc1ccc(/C(=C(/CCCn2ccnc2)c2ccccc2)c2ccc(O)cc2)cc1`, the figure is 5.69%.
To `Cc1cc(-c2ccnc(Nc3cccc(C#N)c3)n2)cc(C)c1O` belongs 7.83%; to `COc1ccc(S(=O)(=O)NCCCC2CCN(CCCCCNC(=O)C=Cc3ccc(Cl)c(Cl)c3)CC2)cc1`, 3.65%; to `COc1cc2c(cc1OC)CN(CCc1ccc(NC(=O)c3cc4cc(OC(F)(F)F)ccc4[nH]3)cc1)CC2`, 1.17%.
Consider `c1ccc(Oc2ccc(Nc3ccnc(Nc4cccc(CNCCCN5CCOCC5)c4)n3)cc2)cc1`, for which the inhibition was -1.79%.
To `COc1ccc(CCCc2nc(N)nc(N)c2-c2ccc(Cl)cc2)cc1` belongs 3.75%; to `COc1ccc(S(=O)(=O)N(CCCN2CCN(C)CC2)Cc2csc(-c3ccc(CNCc4ccccc4)cc3)n2)cc1`, 1.67%; to `CCCc1cc(NCC)nc(Nc2ccc(F)cc2)n1`, 3.2%.
With `CN1CCC(Oc2ccc(NC(=O)c3ccc4c(=O)n(Cc5ccccc5)cnc4c3)cc2Cl)CC1`, the inhibition amounted to 8.76%.
As for `CCOc1ccc2nc3cc(NC(=O)c4ccco4)ccc3c(N)c2c1`, the figure is 2.78%; as for `COc1ccc2c(ccc3c2ncc2c(=O)n(-c4ccccc4)[nH]c23)c1`, -0.76%.
As to `Cc1cccc2c(/C=C/C(=O)NC3CCC(CCN4CCc5ccc(C#N)cc5CC4)CC3)c[nH]c12` (stereo not given), the inhibition was 7.58%.
To `CSc1ccc2ccccc2c1CNCCCCCCNCc1c(SC)ccc2ccccc12` belongs 1.41%; to `Cc1cc(=NN=Cc2cccc(F)c2)c2cccc(C)c2[nH]1`, 0.78%.
`O=C(Nc1ccc(OC2CCN(Cc3ccco3)CC2)c(Cl)c1)c1ccc2ncccc2c1`: the inhibition is 2.34%.
As for `Cc1ccc(NC(=O)C(C)Sc2nnc(-c3ccccc3Br)[nH]2)cc1` (stereo not given), the figure is -0.33%; as for `Cc1cc(N[C@@H](Cc2ccccc2)C(=O)Nc2ccccc2)nc(NCCc2cccnc2)n1`, 9.02%.

For orientation: inhibition means the drop in the measured response relative to a control, in per cent.
